Reference: the supplement of paper PMC10849652
The full data set covers some 8,800 targets. This sample favours those with a hit. About 0.5% of all pairs of compound and target were hits.

Columns and labels:
Test in all cases: log2 fold change, soluble protein after heating vs DMSO (PISA); higher = thermal stabilisation; K562 lysate, 10 uM; active = over 0.2 and 3.5 SD of the protein, either way, in both replicates (recomputed)
nilotinib = compound: Cc1cn(-c2cc(NC(=O)c3ccc(C)c(Nc4nccc(-c5cccnc5)n4)c3)cc(C(F)(F)F)c2)cn1 [nilotinib]
Procedure, shortened: (§1)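 K562 pellets were dounce-homogenised in PBS pH 7.4 containing 1 mM MgCl2, and the crude extract, at 1 mg/mL protein, was exposed to 10 μM compound for 30 min. Aliquots were heated for 3 min across 48°C-58°C, pooled, brought to 0.5% NP-40 at 4°C and spun at 21,000xg for 90 min, with the supernatant taken as soluble protein. TMTpro 16plex LC-MS/MS with equalised channel sums quantified that protein. Values are log-two fold changes in thermal stability relative to solvent controls, taken from duplicates.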

[1] = compound: Cc1nc(Nc2n[nH]c3c2CN(C(=O)N[C@H](CN(C)C)c2ccccc2)C3(C)C)c2sccc2n1
Procedure, shortened: as §1

[2] = compound: Cc1ncc(-c2ccnc(Nc3ccc(S(C)(=O)=O)cc3)n2)n1C(C)C
Procedure, shortened: as §1

[3] = compound: Cn1cc(-c2ccc3c(c2)CCN3C(=O)Cc2cccc(C(F)(F)F)c2)c2c(N)ncnc21
Procedure, shortened: as §1

quisinostat = compound: Cn1cc(CNCC2CCN(c3ncc(C(=O)NO)cn3)CC2)c2ccccc21 [quisinostat]
Procedure, shortened: as §1

tipifarnib = compound: Cn1cncc1[C@@](N)(c1ccc(Cl)cc1)c1ccc2c(c1)c(-c1cccc(Cl)c1)cc(=O)n2C [tipifarnib]
Procedure, shortened: as §1

[4] = compound: NC(=O)Nc1cc(-c2cccc(F)c2)sc1C(=O)N[C@H]1CCCNC1
Procedure, shortened: as §1

[5] = compound: NC(=O)c1cnc(N[C@@H]2CCCC[C@@H]2N)nc1Nc1cccc(-n2nccn2)c1
Procedure, shortened: as §1

[6] = compound: NC1(c2ccc(-c3nc4ccn5c(=O)[nH]nc5c4cc3-c3ccccc3)cc2)CCC1
Procedure, shortened: as §1

dasatinib = compound: Cc1nc(Nc2ncc(C(=O)Nc3c(C)cccc3Cl)s2)cc(N2CCN(CCO)CC2)n1 [dasatinib]
Procedure, shortened: as §1

Measured: log2 fold change

PRKDC (UniProt P78527)
inactive: nilotinib -0.015 | [1] -0.01 | [2] 0.188 | [3] 0.038 | quisinostat -0.093 | tipifarnib -0.011 | [4] 0.004 | [5] 0.123 | [6] -0.073

PCBP2 (UniProt F8W0G4)
inactive: nilotinib 0.034 | [1] -0.092 | dasatinib -0.138 | [2] -0.154 | [3] 0 | tipifarnib -0.298 | [6] 0.053

PPP2R5B (UniProt Q15173)
inactive: dasatinib 0.018 | [3] 0.021 | quisinostat 0.058 | [4] -0.025 | [5] 0.011 | [6] -0.015

PTK2 isoform 2 (UniProt Q05397)
inactive: dasatinib 0.014 | [3] 0.102 | [5] 0.034 | [6] -0.168

PFN3 (UniProt P60673)
inactive: nilotinib -0.104 | [1] 0.001 | [2] 0.033 | quisinostat -0.349 | tipifarnib -0.083 | [4] -0.044 | [5] -0.087

PPM1H (UniProt Q9ULR3)
UniProt Q9ULR3, sequence (Q9ULR3 whole entry, looked up): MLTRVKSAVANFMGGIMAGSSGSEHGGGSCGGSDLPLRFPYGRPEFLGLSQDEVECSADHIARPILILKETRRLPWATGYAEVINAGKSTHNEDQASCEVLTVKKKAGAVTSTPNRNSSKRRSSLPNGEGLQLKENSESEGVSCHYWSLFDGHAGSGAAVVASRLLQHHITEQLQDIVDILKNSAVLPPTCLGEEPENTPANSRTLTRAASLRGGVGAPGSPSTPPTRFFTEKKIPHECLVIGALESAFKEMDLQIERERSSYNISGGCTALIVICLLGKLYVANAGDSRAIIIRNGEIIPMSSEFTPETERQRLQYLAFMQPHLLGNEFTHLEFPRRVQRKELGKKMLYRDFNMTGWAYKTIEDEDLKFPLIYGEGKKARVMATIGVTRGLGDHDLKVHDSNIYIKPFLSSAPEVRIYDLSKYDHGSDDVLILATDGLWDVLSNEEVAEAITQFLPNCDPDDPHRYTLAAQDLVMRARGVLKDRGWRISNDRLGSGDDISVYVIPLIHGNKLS
inactive: dasatinib 0 | [3] 0.001 | quisinostat -0.036 | [4] -0.041 | [5] 0 | [6] -0.07

PPIC (UniProt P45877)
inactive: nilotinib -0.112 | [1] 0.069 | dasatinib 0.037 | [2] -0.02 | [3] -0.036 | quisinostat -0.063 | tipifarnib 0.145 | [4] 0.206 | [6] -0.045

PLXND1 (UniProt Q9Y4D7)
inactive: nilotinib -0.006 | [1] 0.043 | dasatinib -0.045 | [2] 0.092 | [3] 0.013 | quisinostat -0.093 | tipifarnib 0.014 | [4] -0.047 | [6] 0.094

PRKD3 (UniProt O94806)
UniProt O94806, sequence (O94806 whole entry, looked up): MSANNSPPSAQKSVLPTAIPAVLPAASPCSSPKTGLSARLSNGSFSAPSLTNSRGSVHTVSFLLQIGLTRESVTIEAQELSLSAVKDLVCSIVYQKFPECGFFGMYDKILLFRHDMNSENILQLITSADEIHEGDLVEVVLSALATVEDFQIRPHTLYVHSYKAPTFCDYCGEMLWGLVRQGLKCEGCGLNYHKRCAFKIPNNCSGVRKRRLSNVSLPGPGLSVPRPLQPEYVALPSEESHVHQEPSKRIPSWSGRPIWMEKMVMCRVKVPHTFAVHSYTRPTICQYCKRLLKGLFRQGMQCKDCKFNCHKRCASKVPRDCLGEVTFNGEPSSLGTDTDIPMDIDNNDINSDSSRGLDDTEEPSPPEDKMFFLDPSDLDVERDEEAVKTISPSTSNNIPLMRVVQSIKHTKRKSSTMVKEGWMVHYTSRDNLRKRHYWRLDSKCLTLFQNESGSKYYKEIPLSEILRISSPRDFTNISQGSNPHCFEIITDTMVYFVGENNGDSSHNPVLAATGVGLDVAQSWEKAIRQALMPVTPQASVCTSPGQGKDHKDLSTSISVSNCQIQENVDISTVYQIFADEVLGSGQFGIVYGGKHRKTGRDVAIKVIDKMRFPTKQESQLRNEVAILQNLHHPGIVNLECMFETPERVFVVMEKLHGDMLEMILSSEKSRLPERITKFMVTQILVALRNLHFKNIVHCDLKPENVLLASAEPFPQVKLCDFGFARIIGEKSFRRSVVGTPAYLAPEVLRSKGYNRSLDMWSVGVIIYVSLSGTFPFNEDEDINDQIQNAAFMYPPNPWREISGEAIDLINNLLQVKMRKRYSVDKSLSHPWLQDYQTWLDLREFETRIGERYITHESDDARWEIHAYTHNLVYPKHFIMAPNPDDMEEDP
inactive: nilotinib 0.054 | [1] -0.086 | [2] -0.03 | quisinostat -0.014 | tipifarnib 0.087 | [4] -0.174 | [5] 0.001 | [6] 0.054

PHF14 (UniProt O94880)
inactive: nilotinib -0.127 | [1] -0.203 | dasatinib -0.1 | [2] 0.082 | [3] 0.085 | tipifarnib 0.073 | [5] -0.077

PIAS2 (UniProt O75928)
inactive: nilotinib -0.019 | [1] -0.005 | dasatinib -0.097 | [2] 0.068 | [3] -0.026 | quisinostat 0.061 | tipifarnib -0.086 | [4] 0.004 | [6] 0.025

PPP2R3C (UniProt Q969Q6)
UniProt Q969Q6, sequence (Q969Q6 whole entry, looked up): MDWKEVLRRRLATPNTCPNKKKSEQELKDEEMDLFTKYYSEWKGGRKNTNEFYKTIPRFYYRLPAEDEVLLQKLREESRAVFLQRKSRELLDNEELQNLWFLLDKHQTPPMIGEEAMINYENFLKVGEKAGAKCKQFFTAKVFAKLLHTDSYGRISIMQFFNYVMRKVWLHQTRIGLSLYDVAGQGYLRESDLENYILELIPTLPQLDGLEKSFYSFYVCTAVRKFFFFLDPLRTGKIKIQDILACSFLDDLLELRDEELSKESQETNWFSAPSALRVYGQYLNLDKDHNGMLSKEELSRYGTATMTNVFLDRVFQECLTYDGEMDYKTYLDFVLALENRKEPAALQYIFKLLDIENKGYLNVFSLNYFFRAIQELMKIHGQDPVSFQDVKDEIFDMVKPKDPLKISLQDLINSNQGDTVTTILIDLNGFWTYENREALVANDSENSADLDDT
inactive: nilotinib -0.139 | [1] 0.057 | dasatinib -0.061 | [2] -0.13 | [3] -0.009 | tipifarnib 0.057 | [5] 0.038 | [6] 0.062

PPP1R12B isoform 6 (UniProt O60237)
active: quisinostat -0.531
inactive: dasatinib -0.065 | [3] 0.134 | [4] 0.006 | [5] 0.05 | [6] -0.075

PREP (UniProt H0Y5Y0)
inactive: [5] -0.087

PRR4 (UniProt Q16378)
inactive: nilotinib 0.047 | [1] -0.145 | [2] -0.027 | tipifarnib 0.05 | [5] 0.032 | [6] 0.012

PYGO2 (UniProt Q9BRQ0)
UniProt Q9BRQ0, sequence (Q9BRQ0 whole entry, looked up): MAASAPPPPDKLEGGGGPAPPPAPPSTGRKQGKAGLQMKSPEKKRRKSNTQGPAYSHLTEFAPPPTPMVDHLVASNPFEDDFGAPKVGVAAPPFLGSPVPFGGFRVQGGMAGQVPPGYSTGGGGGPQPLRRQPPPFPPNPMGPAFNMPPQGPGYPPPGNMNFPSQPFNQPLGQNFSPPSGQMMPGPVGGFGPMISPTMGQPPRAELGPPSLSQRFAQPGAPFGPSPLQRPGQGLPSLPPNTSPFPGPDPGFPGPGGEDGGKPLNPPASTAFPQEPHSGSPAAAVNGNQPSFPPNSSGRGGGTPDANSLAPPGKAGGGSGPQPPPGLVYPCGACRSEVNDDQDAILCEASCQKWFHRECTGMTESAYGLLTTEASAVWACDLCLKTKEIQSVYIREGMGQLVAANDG
inactive: nilotinib 0.01 | [1] 0.044 | dasatinib -0.028 | [2] 0.063 | [3] 0.004 | quisinostat 0.016 | tipifarnib -0.02 | [4] -0.015 | [6] 0.029

NA (UniProt Q4G0T1)
UniProt Q4G0T1, sequence (Q4G0T1 whole entry, looked up): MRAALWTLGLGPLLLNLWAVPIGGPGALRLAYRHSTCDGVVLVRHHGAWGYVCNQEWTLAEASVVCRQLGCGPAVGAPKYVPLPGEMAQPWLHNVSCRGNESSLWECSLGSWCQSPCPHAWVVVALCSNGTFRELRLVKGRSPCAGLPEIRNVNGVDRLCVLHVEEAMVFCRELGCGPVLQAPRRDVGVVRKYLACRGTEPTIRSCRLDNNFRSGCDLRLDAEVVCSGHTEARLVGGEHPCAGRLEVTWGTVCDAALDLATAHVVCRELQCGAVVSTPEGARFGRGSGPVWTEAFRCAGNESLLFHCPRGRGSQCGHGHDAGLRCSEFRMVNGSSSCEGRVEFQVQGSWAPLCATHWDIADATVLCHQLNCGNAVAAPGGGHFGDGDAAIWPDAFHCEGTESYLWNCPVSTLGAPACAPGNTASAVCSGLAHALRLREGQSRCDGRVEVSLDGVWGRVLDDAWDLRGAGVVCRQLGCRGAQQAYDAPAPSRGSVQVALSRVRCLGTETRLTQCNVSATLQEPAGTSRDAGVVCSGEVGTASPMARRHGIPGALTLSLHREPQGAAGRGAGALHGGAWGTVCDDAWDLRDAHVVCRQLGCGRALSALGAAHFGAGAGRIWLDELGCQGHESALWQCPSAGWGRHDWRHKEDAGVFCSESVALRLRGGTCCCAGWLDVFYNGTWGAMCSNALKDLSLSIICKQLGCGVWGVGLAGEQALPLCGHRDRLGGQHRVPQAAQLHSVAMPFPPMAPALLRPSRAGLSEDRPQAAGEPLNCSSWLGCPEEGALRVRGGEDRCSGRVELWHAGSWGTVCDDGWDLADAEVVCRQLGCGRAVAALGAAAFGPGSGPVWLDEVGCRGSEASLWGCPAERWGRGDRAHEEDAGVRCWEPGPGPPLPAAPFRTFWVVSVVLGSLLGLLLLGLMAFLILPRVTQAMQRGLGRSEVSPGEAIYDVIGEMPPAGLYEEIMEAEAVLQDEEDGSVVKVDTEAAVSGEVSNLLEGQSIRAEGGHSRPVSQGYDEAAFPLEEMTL
inactive: dasatinib 0.054 | [3] 0.095 | quisinostat 0.034 | [4] 0.054 | [6] 0.062

PCLAF (UniProt Q15004)
UniProt Q15004, sequence (Q15004 whole entry, looked up): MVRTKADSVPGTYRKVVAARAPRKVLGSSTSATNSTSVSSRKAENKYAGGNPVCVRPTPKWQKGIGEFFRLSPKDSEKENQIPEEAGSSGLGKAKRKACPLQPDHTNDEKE
inactive: nilotinib -0.115 | [1] 0.081 | dasatinib 0.001 | [2] 0.02 | [3] -0.087 | quisinostat -0.044 | tipifarnib 0.018 | [4] -0.018 | [6] 0.094

PIK3CD (UniProt O00329)
UniProt O00329, sequence (O00329 whole entry, looked up): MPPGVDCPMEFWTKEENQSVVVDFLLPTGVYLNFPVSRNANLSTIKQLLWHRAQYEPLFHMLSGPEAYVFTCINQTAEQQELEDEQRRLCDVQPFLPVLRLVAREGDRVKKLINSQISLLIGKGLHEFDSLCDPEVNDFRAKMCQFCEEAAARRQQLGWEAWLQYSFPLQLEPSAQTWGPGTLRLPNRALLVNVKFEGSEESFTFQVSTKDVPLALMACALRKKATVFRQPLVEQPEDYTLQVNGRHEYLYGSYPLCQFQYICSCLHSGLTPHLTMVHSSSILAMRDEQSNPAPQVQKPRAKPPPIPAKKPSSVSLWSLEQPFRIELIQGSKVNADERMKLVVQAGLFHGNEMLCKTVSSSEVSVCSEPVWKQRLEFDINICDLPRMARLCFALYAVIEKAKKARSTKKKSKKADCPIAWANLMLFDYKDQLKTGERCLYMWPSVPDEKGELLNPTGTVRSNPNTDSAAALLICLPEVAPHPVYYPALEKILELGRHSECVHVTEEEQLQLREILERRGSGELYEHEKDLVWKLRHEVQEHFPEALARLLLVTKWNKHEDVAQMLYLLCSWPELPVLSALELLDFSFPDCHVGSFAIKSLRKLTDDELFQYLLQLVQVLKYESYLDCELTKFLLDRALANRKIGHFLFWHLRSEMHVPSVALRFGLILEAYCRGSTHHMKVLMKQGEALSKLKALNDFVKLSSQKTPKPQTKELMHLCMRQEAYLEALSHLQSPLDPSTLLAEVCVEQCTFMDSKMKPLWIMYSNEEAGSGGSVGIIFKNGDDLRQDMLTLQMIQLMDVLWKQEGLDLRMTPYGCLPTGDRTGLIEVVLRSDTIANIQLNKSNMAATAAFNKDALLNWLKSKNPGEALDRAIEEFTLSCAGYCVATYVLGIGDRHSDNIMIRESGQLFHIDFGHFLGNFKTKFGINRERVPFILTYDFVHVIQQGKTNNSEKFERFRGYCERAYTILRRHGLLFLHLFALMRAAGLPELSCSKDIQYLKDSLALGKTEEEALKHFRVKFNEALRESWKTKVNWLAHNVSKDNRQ
inactive: nilotinib 0.059 | [1] 0.006 | [2] 0.122 | [3] 0.151 | quisinostat -0.091 | tipifarnib -0.053 | [4] 0.02 | [5] 0.001 | [6] 0.127

PNPLA4 (UniProt P41247)
inactive: dasatinib 0.099 | [3] 0.194 | quisinostat 0.048 | [4] 0.037

POLR2F (UniProt U3KPV3)
inactive: dasatinib -0.024 | [3] 0.038

PPP1R14C (UniProt Q8TAE6)
UniProt Q8TAE6, sequence (Q8TAE6 whole entry, looked up): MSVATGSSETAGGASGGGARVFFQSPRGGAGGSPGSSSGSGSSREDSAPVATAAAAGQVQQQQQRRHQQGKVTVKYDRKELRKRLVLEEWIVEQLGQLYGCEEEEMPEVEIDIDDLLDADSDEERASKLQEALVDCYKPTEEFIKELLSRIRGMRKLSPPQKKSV
inactive: nilotinib 0.075 | [1] -0.003 | dasatinib 0.105 | [2] -0.043 | [3] -0.173 | tipifarnib 0.073 | [5] -0.184

PPME1 (UniProt Q9Y570)
UniProt Q9Y570, sequence (Q9Y570 whole entry, looked up): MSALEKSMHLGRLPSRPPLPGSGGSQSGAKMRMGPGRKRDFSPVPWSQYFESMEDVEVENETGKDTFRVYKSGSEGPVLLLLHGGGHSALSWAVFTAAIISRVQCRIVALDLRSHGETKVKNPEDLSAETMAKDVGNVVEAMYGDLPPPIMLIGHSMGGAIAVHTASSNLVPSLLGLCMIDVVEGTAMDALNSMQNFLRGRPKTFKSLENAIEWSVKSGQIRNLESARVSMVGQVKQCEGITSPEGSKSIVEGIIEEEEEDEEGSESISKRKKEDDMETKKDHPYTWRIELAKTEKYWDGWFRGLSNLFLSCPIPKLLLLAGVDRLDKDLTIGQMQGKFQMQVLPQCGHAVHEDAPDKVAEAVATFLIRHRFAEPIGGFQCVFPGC
inactive: dasatinib 0.032 | [3] -0.08 | [5] 0.048 | [6] 0.027

PMS1 (UniProt P54277)
inactive: nilotinib -0.022 | [1] 0 | dasatinib -0.011 | [2] -0.001 | [3] 0.017 | quisinostat -0.086 | tipifarnib 0.058 | [4] 0.041 | [6] -0.029

PHOSPHO2 (UniProt C9JD35)
inactive: quisinostat 0.073 | [4] -0.102

PPP2CA (UniProt E7ESG8)
inactive: nilotinib 0.025 | [1] -0.108 | [2] -0.232 | tipifarnib 0.356
